Screening data deposited in PubChem by Sanford-Burnham Center for Chemical Genomics.
CYP2C9 inhib: inhibitors of human CYP2C9; P11712; CYP2C9 Supersomes, luciferin-H conversion, luminescence; inhibition, % at 5 µM; 96,000 tested, 20% active;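 active = blocking of liver enzyme CYP2C9 beyond about 50% at 5 µM, limit read from the data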
Target sequence (P11712 whole entry, looked up): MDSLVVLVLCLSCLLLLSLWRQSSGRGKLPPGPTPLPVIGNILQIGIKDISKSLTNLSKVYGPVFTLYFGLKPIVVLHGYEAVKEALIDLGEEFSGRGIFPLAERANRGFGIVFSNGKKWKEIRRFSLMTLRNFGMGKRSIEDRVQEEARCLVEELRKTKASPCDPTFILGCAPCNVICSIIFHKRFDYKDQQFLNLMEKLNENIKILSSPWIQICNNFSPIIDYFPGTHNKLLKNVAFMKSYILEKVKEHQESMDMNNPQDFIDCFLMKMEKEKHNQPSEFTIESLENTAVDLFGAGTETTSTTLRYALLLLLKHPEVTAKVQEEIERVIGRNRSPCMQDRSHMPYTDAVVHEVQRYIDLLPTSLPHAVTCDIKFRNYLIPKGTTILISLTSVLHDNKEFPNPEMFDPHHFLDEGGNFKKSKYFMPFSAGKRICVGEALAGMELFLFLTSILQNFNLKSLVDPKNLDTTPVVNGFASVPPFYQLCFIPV
PLAP activator: activators of human placental alkaline phosphatase; P05187; purified PLAP enzyme, luminescent substrate read-out; stronger effect = higher value; activation fold at 20 µM; 96,000 tested, 1.2% active; AID 696; in the data active = activation fold above about 2
CYP2C19 act: activators of human cytochrome P450 2C19; 96,000 tested, under 10 active; activation factor at 5 µM; recombinant CYP2C19, luciferin-H EGE luminescence; stronger effect = higher value; 0 = fully inhibited enzyme, 1 = untreated enzyme; P33261;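 active = activation factor of at least 2 at 5 µM in the primary screen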
CYP2C9 act: increases human cytochrome P450 2C9 activity. P11712. recombinant CYP2C9, luciferin-H conversion, luminescence; stronger effect = higher value; factor 1 = untreated enzyme, 0 = blocked. activation factor at 5 µM. 96,000 tested, 1.4% active. AID 1024;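 active = activation factor of 2 or more for CYP2C9 at a 5 µM dose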
CYP2C19 inhib: human CYP2C19 inhibition; 96,000 tested, 21% active; AID 778; CYP2C19 Supersomes, luciferin-H EGE luminescence, 30 min; inhibition, % at 5 µM; P33261;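 active = CYP2C19 inhibition above a set limit at 5 µM in the primary screen, cut at about 50% in these data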
Of the large screens only hits and unclear results are named; the others gave an inactive call. Rows were chosen to be rich in hits. Some 31% of all compounds tested hit in one or more screens of this group.

O=C(OCn1ncc(Cl)c(Cl)c1=O)c1ccc(F)cc1	none
Cc1nn(Cc2ccccc2Cl)c(C)c1NC(=O)NC12CC3CC(CC(C3)C1)C2	PLAP activator 2
Cc1cc(Nc2cnc3ccccc3n2)n(-c2ccccc2)n1	CYP2C9 inhib 72.5, CYP2C19 inhib 69.0
Cc1cc(C(=O)NC(C)c2ccncc2)no1 (stereo not given)	none
Cc1ccc(Sc2c(C=O)c3ccccc3n2C)cc1	none
c1ccc2c(c1)ccc1nnc(SCc3ccc4c(c3)OCO4)n12	none
CC(C)C(=O)NC(NC(=S)Nc1cccc2cccnc12)C(Cl)(Cl)Cl (stereo not given)	CYP2C9 inhib 83.8
CCCOc1nc2c(c(=O)n(C)c(=O)n2C)n1CC	none
COc1ccc(C(C(=O)Nc2ccc(F)cc2)N(C(=O)Cn2nnc3ccccc32)C2CC2)cc1 (stereo not given)	none
CCOC(=O)c1c(NC(=O)Cn2nc([N+](=O)[O-])c(Br)c2C)sc2c1CCC(C)C2 (stereo not given)	none
CC(NC(=O)c1ccccc1NS(C)(=O)=O)c1ccccc1 (stereo not given)	CYP2C9 inhib 73.1, CYP2C19 inhib 61.7
N#C/C(=C\N1CCOCC1)c1ccccc1	CYP2C19 inhib 57
CCN1C=C(Cc2ccc(OC)cc2)C2=C(C1)C(c1ccc(OC)cc1)C(C#N)=C(N)O2 (stereo not given)	none
c1ccc(CCn2c(C3CC3)nc3ccccc32)cc1	CYP2C9 inhib 66, CYP2C19 inhib 98
c1ccc(C(c2nnnn2Cc2cccs2)N2CCN(C3CCCC3)CC2)cc1 (stereo not given)	none
O=C(O)CNC(=O)c1ccc(S(=O)(=O)N2CCOCC2)cc1	none
O=C(O)CSC1CC(=O)N(c2ccc(Cl)c(Cl)c2)C1=O (stereo not given)	CYP2C19 inhib 63.7
COc1ccc(Cl)cc1NC(=O)COC(=O)CCNC(C)=O	none
COCCNC(=O)CSc1nc2ccccc2c(=O)n1-c1cccc(OC)c1	CYP2C9 inhib 65, CYP2C19 inhib 82
Cn1c(SCC(=O)N2CCCc3ccccc32)nnc1-c1cccs1	none
CCn1c(-c2ccccc2Cl)nn(CC(=O)Nc2ccccc2C)c1=S	CYP2C19 inhib 51
CCc1ccccc1NC(=O)c1cc2sccc2n1C	none
Cc1nc2cccc(C(=O)NCc3ccccc3)c2o1	CYP2C9 inhib 62.1
CCOC(=O)N1CCN(Cc2nc3c(c(=O)n(C)c(=O)n3C)n2CCC(C)C)CC1	none
CCN(CC)C(=O)CN(Cc1ccccc1)S(=O)(=O)c1ccc(F)cc1	none
CCc1c(C)nc(SCCOc2ccc(OC)cc2)[nH]c1=O	CYP2C9 inhib 62.2, CYP2C19 inhib 66.0
COC(=O)c1ccc(CSc2nnc(Nc3ccc(C)cc3)s2)o1	none
C/C(Cl)=C/CSc1nn2c(=O)c3ccccc3nc2s1	CYP2C9 inhib 82, CYP2C19 inhib 74
O=C(NC(=S)Nc1ccc2[nH]ncc2c1)c1ccccc1	CYP2C9 inhib 95.2, CYP2C19 inhib 99.4
Cc1cc(N2CCCCC2)nc(SCC(=O)c2ccccc2)n1	none
CSc1ccc(Cl)c(C(=O)OCC(=O)NC2CC2)c1	none
O=c1[nH]c(Cc2cccs2)nc2ccccc12	none
COc1ccc(Br)cc1CNc1ccc(O)cc1	CYP2C19 inhib 73.0
CCC1CCCCN1CCCNC(=O)COc1cc(=O)n(C)c2ccccc12 (stereo not given)	none
CN(C)c1ccnc(SCc2ccccc2Cl)c1C#N	CYP2C19 inhib 70.1
Brc1ccccc1-c1nnc(CSc2nnc3sc4ccccc4n23)o1	CYP2C19 inhib 79
COc1cccc(NC(=O)c2cccnc2)c1	none
Nc1c(C(=O)NC2CCCC2)sc2nc(-c3cccs3)ccc12	CYP2C19 inhib 72
O=C(c1ccc(N2CCCCC2)c([N+](=O)[O-])c1)N1CCOCC1	none
CCOc1cc(NC(=O)c2ccccc2C)c(OCC)cc1NC(=O)C1=Cc2ccccc2OC1	none
C=CCn1c(SCC(=O)NCc2ccco2)nc2sc3c(c2c1=O)CCC3	none
N#CCSc1nnc2sc3ccccc3n12	none
O=C1CN(C(=O)c2ccc(Br)o2)C(c2ccccc2)c2cc(Cl)ccc2N1 (stereo not given)	CYP2C9 inhib 100, CYP2C19 inhib 86
O=C1C(Cl)=C(N2CCOCC2)C(=O)N1c1ccccc1Cl	CYP2C19 inhib 94
CCC(=O)Nc1ccc(-c2nn3c(C)nnc3s2)cc1C	none
COc1ccc(NC(=O)C(c2ccc(OC)cc2)N(C)C(=O)c2cnccn2)cc1 (stereo not given)	none
Cc1occc1-c1nnc(SCC(=O)Nc2ccccc2)n1C(C)c1ccccc1 (stereo not given)	CYP2C9 inhib 96, CYP2C19 inhib 89
O=C(NCCCN1CCCC1=O)Nc1ccc(F)c(Cl)c1	none
Cc1cc(S(=O)(=O)N2CCN(c3ccc(F)cc3)CC2)c(C)s1	none
COCCn1c(SCC(=O)Nc2sc(C)c(C)c2C#N)nnc1-c1ccc(OC)cc1	CYP2C9 inhib 54.3
Cc1ccc2[nH]c3c(=O)n(CCCN4CCN(C)CC4)cnc3c2c1	none
COc1ccc2c(c1)C(C1=C(O)CC(C)(C)CC1=O)C1=C(CC(C)(C)CC1=O)O2 (stereo not given)	none
CC1=CC(=O)C(C(C)C)=C/C1=N/OC(=O)c1cccc([N+](=O)[O-])c1	CYP2C9 inhib 53.4
CCC(CO)NCc1ccc2c(c1)n(C)c(=O)n2C (stereo not given)	none
CS(=O)(=O)N(CC(=O)NCc1ccncc1)c1ccc(Cl)c(Cl)c1	CYP2C9 inhib 99, CYP2C19 inhib 100
CCOc1ccccc1N1CCN(C(=O)C2c3ccccc3Oc3ccccc32)CC1	CYP2C9 inhib 85, CYP2C19 inhib 78
CCN(CC)S(=O)(=O)c1ccc(Br)c(OC)c1	CYP2C19 inhib 81.7
Clc1cccc(CSc2nnc(-c3ccccn3)n2Cc2ccco2)c1	CYP2C9 inhib 85, CYP2C19 inhib 50
Cc1cc(NC(=O)C2CCCN(S(=O)(=O)c3cnc[nH]3)C2)ccc1Br (stereo not given)	CYP2C9 inhib 94, CYP2C19 inhib 97
O=C(O)CSc1nnc(-c2cccs2)n1-c1ccc(Cl)cc1	none
COC(=O)C(C#N)c1nc2ccccc2nc1N1CCCC1 (stereo not given)	none
O=S(=O)(c1ccc(Cl)c(C(F)(F)F)c1)N1CCN(CC(O)COCC2CCCO2)CC1 (stereo not given)	CYP2C9 act 2
Cc1ccc(CNC(=O)CN(C)S(=O)(=O)c2cccc3cccnc23)cc1	CYP2C19 inhib 87.5
COc1ccccc1C(=O)NC(=Nc1nc2ccccc2o1)NC(=O)c1ccccc1OC	CYP2C9 inhib 73, CYP2C19 inhib 65
Cc1cccc(NC(=O)Cn2cnc3ccc(S(=O)(=O)N4CCC(C)CC4)cc3c2=O)n1	none
CCOC(=O)C(C(=O)Nc1cccc(C)n1)C1CCCCC1 (stereo not given)	CYP2C9 inhib 82.3, CYP2C19 inhib 80.4
